Assay outcomes as filed in PubChem BioAssay.
TcdB GH inh – TcdB glycohydrolase inhibition. P18177. inhibition, % at 9.99 µM. 350,000 compounds, 0.24% hits. TcdB glycohydrolase enzymatic assay, plate reader; in the data active = inhibition above about 10%
PriA SSB inh – blocks PriA binding to SSB C-terminal tail | AlphaScreen SSBct-PriA binding, biotinylated peptide | inhibition, % at 33 µM | 430,000 compounds, 0.6% hits | AID 1272365; in the data active = inhibition mostly above about 37%, no sharp cut-off; inactive = mostly below about 20%;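 also: plate controls were negative control peptide for no effect and reference peptide for full effect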
DUSP3 inh – inhibitors of human VHR1 phosphatase (DUSP3). P51452. recombinant VHR phosphatase, pNPP absorbance. inhibition, % at 13.3 µM. 290,000 compounds, 0.52% hits. AID 1654; in the data active = inhibition above about 50%
Target sequence (P51452 whole entry, looked up): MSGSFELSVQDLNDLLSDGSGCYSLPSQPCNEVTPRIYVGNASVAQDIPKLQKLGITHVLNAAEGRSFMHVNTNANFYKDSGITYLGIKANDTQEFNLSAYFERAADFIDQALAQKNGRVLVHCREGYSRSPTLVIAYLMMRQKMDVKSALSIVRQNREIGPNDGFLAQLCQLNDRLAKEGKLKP
Vc quorum ag – induces V. cholerae light production without autoinducers. AID 588436. 350,000 compounds, 0.16% hits. V. cholerae BH1578 lux reporter, luminescence, 6 h. activation, % at 18.7 µM; in the data active = activation mostly above about 9.7%, no sharp cut-off
PrPC TRFRET – reduces human prion protein on the cell surface; AID 720596; 370,000 compounds, 0.43% hits; inhibition, % at 13.8 µM; cell surface PrPC, TR-FRET read-out; P04156; in the data active = inhibition above about 24%; also: 0% = median of the test wells and 100% = reference compound wells
CCHFV vOTU inh – CCHFV vOTU protease inhibition; Pep-AMC fluorescence; inhibition, % at 11.5 µM; 370,000 compounds, 0.55% hits; AID 651958; in the data active = inhibition above about 30%; also: 0% = vehicle wells with enzyme and 100% = no enzyme wells
* = called active by the depositor; ! = a repeat was not active. The list is not random: actives were taken first. Their share in the collection is about 1.5%.

CCN(CC(=O)Nc1ccccc1OC)C(=O)c1ccc2[nH]c3c(c2c1)CC(C)CC3 (stereo not drawn) was read as TcdB GH inh 3, PriA SSB inh 0, Vc quorum ag inactive, PrPC TRFRET -2 and CCHFV vOTU inh 14.
Screening COc1cc(OC)cc(C(=O)N2CCN(c3nccn3-c3cccc(Cl)c3)CC2)c1 returned PriA SSB inh 40*.
CCc1nnc(N/N=C/c2c(Cl)cccc2Cl)n1N was read as DUSP3 inh 8, Vc quorum ag -4, PrPC TRFRET -8 and CCHFV vOTU inh 77*.
Screening Cc1cc(C)c(C)c(S(=O)(=O)N2CCCCC2C(=O)O)c1C (stereo not drawn) returned TcdB GH inh 15*, PriA SSB inh -8, DUSP3 inh 27, Vc quorum ag 0, PrPC TRFRET -3 and CCHFV vOTU inh 1.
For NC(=O)c1ccc(NC(=O)CSc2nnc(C3CC3)n2C2CC2)cc1 the results were TcdB GH inh 12*, PriA SSB inh -9, Vc quorum ag inactive, PrPC TRFRET 1 and CCHFV vOTU inh 7.
For C=CCN1C(=O)C(C)(C)COc2ccc(NS(=O)(=O)c3ccc(Cl)s3)cc21 the results were PriA SSB inh -2.
For N#Cc1nc(COc2ccccc2F)oc1N1CCCCCC1 the results were PriA SSB inh 4, DUSP3 inh 5, Vc quorum ag -6, PrPC TRFRET 1 and CCHFV vOTU inh 2.
For CN(C)c1ccnc(C(=O)O)c1 the results were TcdB GH inh 1, PriA SSB inh -19, DUSP3 inh 18, Vc quorum ag 0, PrPC TRFRET -5 and CCHFV vOTU inh -5.
C[C@@H]1CCCCO[C@H](CN(C)C(=O)Nc2ccccc2)[C@@H](C)CN([C@H](C)CO)C(=O)c2cc(N(C)C)ccc2O1 was read as TcdB GH inh -10.
CC(=NN1CCN(c2ccc(Cl)cc2)CC1)c1cccc([N+](=O)[O-])c1 was read as PriA SSB inh -2.
For CNc1ncnc2sc(-c3ccccc3)cc12 the results were TcdB GH inh 1, PriA SSB inh -13, DUSP3 inh 52*, Vc quorum ag 1, PrPC TRFRET -9 and CCHFV vOTU inh 5.
Screening CNC(=O)COC(=O)c1ccccc1NC(=O)c1ccco1 returned TcdB GH inh 1, PriA SSB inh 5, DUSP3 inh -5, Vc quorum ag -2, PrPC TRFRET -3 and CCHFV vOTU inh -11.
`CC(=NNC(=S)Nc1ccc(C)cc1)c1cc2ccccc2o1` gave PriA SSB inh 38*.
Screening CN(C)C(=O)c1ccc(NC(=O)c2sccc2-c2ccccc2)cc1 returned TcdB GH inh 1, PriA SSB inh -5, DUSP3 inh 57*, Vc quorum ag 0, PrPC TRFRET 8 and CCHFV vOTU inh -2.
For CN(C)CCCN(C(=O)c1ccc(S(=O)(=O)N(C)Cc2ccccc2)cc1)c1nc2cc3c(cc2s1)OCO3 the results were TcdB GH inh 1, PriA SSB inh 40*!, DUSP3 inh 21, PrPC TRFRET -15 and CCHFV vOTU inh 5.
For Cc1cncnc1N1CCN(S(=O)(=O)c2cccc(C(F)(F)F)c2)CC1 the results were PriA SSB inh -14.
CCOc1cc(C2NC(=O)NC(c3ccccc3)=C2C(C)=O)ccc1OCC(N)=O (stereo not drawn) was read as PriA SSB inh -14, DUSP3 inh 26, Vc quorum ag 1, PrPC TRFRET 0 and CCHFV vOTU inh -4.
`C[C@H]1CN([C@@H](C)CO)S(=O)(=O)c2ccc(-c3ccncc3)cc2O[C@H]1CN(C)Cc1ccc(Oc2ccccc2)cc1` gave TcdB GH inh 12*.
Screening CC(C)Cc1cc(C(=O)N2CCCC(CO)(Cc3ccc(F)cc3)C2)no1 (stereo not drawn) returned TcdB GH inh 11*, PriA SSB inh 1, DUSP3 inh -20, Vc quorum ag -1, PrPC TRFRET 0 and CCHFV vOTU inh 18.
Screening COc1ccc(Cl)cc1NC(=O)CSc1nc(C(F)(F)F)cc(=O)[nH]1 returned PriA SSB inh 0.
Screening Cc1ccc(NC(=O)c2ccc(CNS(=O)(=O)c3cccc(Cl)c3)cc2)cc1 returned PriA SSB inh -4.
`CCOc1cccc2sc(NCc3ccccc3)nc12` gave PriA SSB inh 20.
For Cn1ccnc1S(=O)(=O)C1CCN(C(=O)c2cc(C(C)(C)C)cc(C(C)(C)C)c2)CC1 the results were PriA SSB inh -20.
Screening COc1ccc(C(=O)c2c(C)oc3ccc(O)cc23)c(OC)c1 returned TcdB GH inh 1, PriA SSB inh 11, DUSP3 inh 58*, Vc quorum ag 3, PrPC TRFRET 3 and CCHFV vOTU inh 2.
Screening O=C(NCCCn1ccnc1)Nc1ccc(Cl)c(Cl)c1 returned PriA SSB inh 76*, DUSP3 inh 27, PrPC TRFRET 3 and CCHFV vOTU inh 2.
Screening O=[N+]([O-])c1ccc(O)c(CSc2nnnn2-c2ccccc2)c1 returned TcdB GH inh -4, PriA SSB inh 99*, DUSP3 inh -4, Vc quorum ag inactive, PrPC TRFRET -5 and CCHFV vOTU inh -4.
`CN1c2ccc(-c3ccccc3)cc2[C@@H]2[C@@H](CCN2C(=O)Cc2cccnc2)[C@H]1CO` gave TcdB GH inh -1.
For Cc1ccccc1N=Nc1ccc(O)c2ncccc12 the results were TcdB GH inh 1, PriA SSB inh 57, DUSP3 inh 4, Vc quorum ag -1, PrPC TRFRET 5 and CCHFV vOTU inh 6.
For COc1cccc2sc(NC(=O)[C@@H]3COc4ccccc4O3)nc12 the results were PriA SSB inh -2.
O=c1[nH][nH]c(=O)c2ncccc12 was read as PriA SSB inh 61*.
Screening CCNC(=S)NCc1ccc2[nH]c(C)cc2c1 returned TcdB GH inh 1, PriA SSB inh 63*, DUSP3 inh 4, Vc quorum ag 5, PrPC TRFRET 0 and CCHFV vOTU inh -3.
`Cc1n[nH]c(=O)nc1NN=Cc1cccs1` gave PriA SSB inh 59*.
For O=C(Nc1nc(-c2ccc(Br)s2)cs1)c1ccccc1Oc1ccccc1 the results were PriA SSB inh -6.
`Nn1c(SCc2ccccc2)nnc1-c1ccccn1` gave PriA SSB inh 45*, DUSP3 inh 31, PrPC TRFRET -4 and CCHFV vOTU inh 3.
For CC(=NNc1nc2ccccc2[nH]1)c1ccc2c(c1)OCO2 the results were PriA SSB inh 34.
For COCCNC(=S)Nc1ccc(Cl)c(Cl)c1 the results were TcdB GH inh -5, PriA SSB inh 6, DUSP3 inh 34, Vc quorum ag -1, PrPC TRFRET 10 and CCHFV vOTU inh 8.
Screening COc1ccccc1C(=O)Nc1cc(C)nn1-c1nc2ccc(F)cc2s1 returned PriA SSB inh -7.
